High-throughput results (PubChem)
PostGolgi yeast = growth inhibition of a yeast mutant, post-Golgi transport screen. post-Golgi transport phenotypic cell assay. inhibition, % at 10 µM. 0.9% of 98,000 active. AID 739;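 note: yeast cells grown in 1536-well plates; yeast grown about 18 h at 30C before absorbance read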
PostGolgi ctrl = inhibits growth of the yeast control strain | inhibition, % at 10 µM | efflux-deficient yeast background strain, growth absorbance A615, 16 h | 5% of 98,000 active
Cav32 inh = inhibitors of human Cav3.2 T-type calcium channel | AID 449739 | Cav3.2-expressing cells, Fluo-4 calcium fluorescence FDSS; stronger effect = lower value | 4% of 100,000 active | B-score at 10 µM;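 active = single-dose well whose peak fluorescence ratio is a statistical outlier from its plate by either plate-standardised score or position-corrected B-score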
Pyk2 oligo antag = antagonists of human Pyk2 oligomerization; Q14289; Q293 cells, Pyk2 FERM NanoBiT luminescence; stronger effect = lower value; z-score (the deposit names both 25 µM and 10 µM); 0.83% of 99,000 active; AID 1347419;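 active = Z-score of -3 or lower, scaled per plate to the spread of control and sample wells; inactive = z-score above -3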;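 note: negative z-score means lost luminescence so less FERM oligomerization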
Numbers without * were called inactive; · = no result given. Sampled rows, rich in hits. Any-hit rate of the full collection: about 8%. Cut-off read from the data, not from the text of the source, unless noted: active = inhibition above about 30%; inactive = the rest.

SMILES	PostGolgi yeast	PostGolgi ctrl	Cav32 inh	Pyk2 oligo antag
CCOc1ccccc1NC(=S)/C(=C(\[O-])c1ccc2c(c1)OCCO2)[n+]1ccc(CC)cc1	-5	19	0.15	-0.21
Cn1c(C(=O)NCCc2c[nH]c3ccccc23)cc2sccc21	-2	12	-5.3*	·
COc1cc(CNCc2ccccn2)ccc1OCc1cccc(Cl)c1	6	1	-0.56	-0.11
Cc1ncc(CC(=O)n2cc(C(=O)c3cc(F)ccc3O)cn2)s1	0	1	-3.4*	-0.24
CCOc1ccccc1NC(=O)CN(c1ccc(C)cc1)S(=O)(=O)c1c(C)noc1C	-2	39*	-4.7*	-1.8
O=C(COC(=O)C12CC3CC(CC(C3)C1)C2)NCCc1ccccc1	-2	40*	-2.4	-0.2
CC(C)C(=O)N1CCC(CN=Cc2c(O)n(C3CCCCC3)c(=O)n(C3CCCCC3)c2=O)CC1	13	3	-11*	-2.6
COc1ccc([C@H]2[C@@H](C#N)[C@H](C#N)N3CCCN23)cc1	·	·	0.64	0.68
COc1cc2oc(=O)ccc2c(OC)c1CC(O)C(C)(C)O (configuration not stated)	·	·	-0.14	·
c1ccc2c(c1)oc1c(Nc3ccc(CN4CCOCC4)cc3)ncnc12	56*	20	0.34	-0.02
CCOC(=O)COc1ccc(/C=C/[N+](=O)[O-])c(OCC(=O)OCC)c1	-5	5	-1.2	-1.6
CC(C)c1nnc(NC(=O)c2sc3ccccc3c2Cl)s1	12	34*	-2.2	-1.1
O=C(CN(C(=O)Cn1nnc(-c2cccs2)n1)c1ccc2c(c1)OCCO2)NC1CCCCC1	-4	8	-4.1*	-0.71
Cc1ccc(NC(=O)CN(c2ccc3c(c2)OCO3)S(=O)(=O)c2c(C)n[nH]c2C)cc1	1	2	0.45	·
O=C(CNC(=O)/C(=C\c1ccccc1)NC(=O)c1ccc(Br)cc1)OCc1ccccc1	-3	-6	-6.6*	-0.4
Cc1cc2nc(CCN(C(=S)NCC(C)C)C3CCCC3)[nH]c2cc1C	-6	11	-4.3*	-1.8
CCC(Sc1nc2cc3c(cc2c(=O)n1Cc1ccco1)OCO3)C(=O)NCCOC (configuration not stated)	10	31*	1.8	0.02
O=C(CCSc1ccc(Cl)cc1)N1CCN(c2ncccn2)CC1	14	6	-4.7*	1.6
CCOC(=O)c1c(C)[nH]c(C(=O)COC(=O)C(C)N2C(=O)C3CCCCC3C2=O)c1C (configuration not stated)	-10	-7	-3.2*	-1.7
CCCCCC(=O)N/N=C(\C)c1ccc(Cl)cc1	-2	0	-0.26	-0.66
CC1(C)C=C(c2ccc(O)cc2)CC(C)(C)N1	-4	-1	0.21	-0.09
O=c1c(Cl)c(N/N=C/c2ccc(Br)cc2)cnn1-c1ccccc1	11	3	·	-0.76
Cc1cc(C)c2cc(CN(Cc3cccnc3)C(=O)c3ccc(F)cc3)c(Cl)nc2c1	-4	10	-1.1	-2.2
Cc1ccc(NC(=O)c2cc(S(=O)(=O)c3ccccc3)ccc2Cl)cc1	-4	16	-5.4*	1.4
CC(C)OC(=O)c1nnn(-c2nonc2N)c1CSc1ccccn1	9	37*	·	-2.1
SMILES	PostGolgi yeast	PostGolgi ctrl	Cav32 inh	Pyk2 oligo antag
COc1cc2c(cc1OC)C(C(=O)NCc1cccnc1)C(c1cccnc1)N(C)C2=O (configuration not stated)	7	2	0.54	-0.92
Cc1nn2c(=O)nc3sc4c(c3c2[nH]c1=O)CCCC4	·	·	0.14	·
CCCCn1nnc(NC(=O)c2ccc(-c3cccc(Cl)c3)o2)n1	-3	7	-4.9*	0.61
O=C(CSc1nc2ccsc2c(=O)n1Cc1ccc(C(=O)O)cc1)NCC1CCCO1 (configuration not stated)	·	·	·	0.28
CCOc1ccc(S(=O)(=O)N2CCN(c3ccccc3OC)CC2)c2cccnc12	-5	30	0.041	0.21
COc1ccc(OC)c(NC(=O)CSc2ccccc2)c1	2	10	-1.7	-0.78
CCN(CC)c1ccc(/C=C/c2nc3ccccc3s2)cc1	-7	-3	-3.9*	·
COC(=O)C(NC(=O)COc1ccccc1)(Nc1nc2c(s1)CCCC2)C(F)(F)F (configuration not stated)	·	·	-6.3*	-0.28
O=C(COC(=O)c1ccc(S(=O)(=O)N2CCCC2)cc1)NCc1ccccc1	25	-4	0.022	0.16
CC(=O)N1CCc2cc(S(=O)(=O)NCCC(=O)N3CCN(c4ccccn4)CC3)ccc21	10	35*	1.2	-0.05
O=C(CN1CCN(c2ccc(F)cc2)CC1)Nc1cc(C(F)(F)F)ccc1Cl	-4	48*	·	0.21
CCOc1ccc2[nH]c(=O)c(CN(Cc3ccc(F)cc3)C(=O)c3ccco3)cc2c1	3	21	-4.3*	1.5
